Test results taken from PubChem BioAssay (NCATS).
Records with an inconclusive call do not appear. Calls of active or inactive are those of the source. Unless noted, calls follow the shape of the dose curve; as a rule, active = well fitted curve in the direction sought with a large enough effect; inconclusive = small, poorly fitted or top-dose-only effect, or another doubt; inactive = no such curve, though single readings can be large; an effect the other way counts as inactive or inconclusive.

Experiments:
[1] = biological target: Arylsulfatase A (Homo sapiens) (UniProt P15289); assay: qHTS screen for enhancers of Arylsulfatase A (ASA1): LOPAC Validation Assay (AID 720538); conditions: outcome: dose series up to 57.5 µM
Excerpt: Lysosomal storage diseases (LSDs) are caused by genetic mutations in genes encoding proteins important for normal lysosomal function. In affected patients, symptoms are usually not manifested unless the mutations result in more than 90% reduction of enzymatic activity of a specific lysosomal enzyme. […] Small molecules could function as enzyme enhancement agents by binding to and stabilizing mutant misfolded proteins in the endoplasmic reticulum (ER), allowing them to evade the ER associated degradation (ERAD), and eventually reach the lysosome. Moreover, small molecules is hypothesized to be able to enhance the residual activity of deficient lysosomal enzyme by either interacting directly with the mutant enzyme or indirectly by acting in different cellular pathways; resulting to increased levels of the mutant and partially functional protein in the lysosomal compartment.
A cell based assay in 1536 well plate format was developed to evaluate activity of the lysosomal sulfatase ASA1 enzyme. […]
Four microliter (~8,000 cells/well) of SV40-transformed skin fibroblasts from an MLD patient (ASA-I179S) were seeded into a 1,536 solid white plate. […] To stop the reaction, 5 uL of 5 N of NaOH (1N NaOH final concentration) was then added and fluorescence was measured using the ViewLux plate reader (Ex=525 nm; Em=598 nm).

[2] = qHTS assay for small molecule antagonists of the retinoid-related orphan receptor gamma (ROR-gamma) signaling pathway - cell viability counter screen (AID 720652; active = well fitted curve in the direction sought with a large enough effect in the repeat runs; an effect the other way counts as inactive or inconclusive;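 also: CHO reporter cells with doxycycline-induced ROR-gamma expression; series mostly up to about 92 µM; compound exposure lasted 16 hr before ATP read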)
Procedure, shortened: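 Counter screen in CHO cells carrying TET-inducible ROR-gamma and an ROR response element-luciferase reporter; cells plated 5 hr, compound pinned, doxycycline added, then 16 hr at 37 C. Viability read as intracellular ATP by CellTiter-Glo luminescence.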

Arylsulfatase A (Homo sapiens), sequence (P15289 whole entry, looked up): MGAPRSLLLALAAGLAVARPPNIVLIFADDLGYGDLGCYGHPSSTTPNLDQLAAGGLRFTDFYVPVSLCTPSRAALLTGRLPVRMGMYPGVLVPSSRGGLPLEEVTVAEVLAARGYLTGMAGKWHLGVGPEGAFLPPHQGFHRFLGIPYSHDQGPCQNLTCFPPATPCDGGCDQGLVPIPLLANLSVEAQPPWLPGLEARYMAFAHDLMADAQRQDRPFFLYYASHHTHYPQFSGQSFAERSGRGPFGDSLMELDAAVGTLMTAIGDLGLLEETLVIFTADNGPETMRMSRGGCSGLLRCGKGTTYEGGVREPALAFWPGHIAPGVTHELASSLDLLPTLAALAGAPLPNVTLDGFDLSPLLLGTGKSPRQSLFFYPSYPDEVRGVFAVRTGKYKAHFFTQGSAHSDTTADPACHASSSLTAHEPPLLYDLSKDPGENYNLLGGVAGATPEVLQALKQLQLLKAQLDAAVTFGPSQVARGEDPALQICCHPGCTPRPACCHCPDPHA

| SMILES | outcome [1] | outcome [2] |
| --- | --- | --- |
| CN[C@H](CC(C)C)C(=O)N[C@H]1C(=O)N[C@@H](CC(N)=O)C(=O)N[C@@H]2C(=O)N[C@H]3C(=O)N[C@H](C(=O)N[C@H](C(=O)O)c4cc(O)cc(O)c4-c4cc3ccc4O)[C@H](O)c3ccc(c(Cl)c3)Oc3cc2cc(c3O[C@@H]2O[C@H](CO)[C@@H](O)[C@H](O)[C@@H]2O[C@H]2C[C@](C)(N)[C@H](O)[C@H](C)O2)Oc2ccc(cc2Cl)[C@H]1O | inactive | – |
| O=c1[nH]c(=O)n([C@H]2C[C@@H](O)[C@@H](CO)O2)cc1C=CBr | inactive | – |
| Cc1cc(O)c2c(c1)C(=O)c1cccc(O)c1C2=O | – | inactive |
